In PubChem BioAssay AID720650 (Broad Institute, 2013):
A number with no mark means an inactive call. Activity calls are given as the source filed them. No rule for the calls is given here.

Assay: C difficile toxins, biochemical counterscreen, UDPG substrate absence, confirmatory dose response (AID 720650)

Structure (SMILES)	AC50
CSc1ccccc1NC(=O)C1=CC(c2ccc(C)cc2)=NS(=O)(=O)N1C	inactive
Cc1ccc(S(=O)(=O)Oc2ccccc2/C=C2/SC(=O)NC2=O)cc1	inactive
COc1cc(/C=C/C(=O)OCC(=O)c2ccc[nH]2)ccc1O	inactive
Nc1ccc(OC(=O)Nc2ccc(O)cc2)cc1	18.9 µM (active)
O=S(=O)(c1ccccc1)N1CCN=C1SCc1ccccc1	> 39 µM
COc1cc(-c2noc(C)c2C#CC2(O)CCCCC2)cc(OC)c1OC	inactive
O=C(Nc1nnc(C(F)(F)F)s1)c1ccc(Br)s1	8.05 µM (active)
COC(=O)[C@@]12CCCCN1[C@H](c1ccc(-c3ccccc3)c(OC)c1)[C@H]1C(=O)N(C)C(=O)[C@H]12	inactive
O=C(O)c1cc(NS(=O)(=O)c2ccc(NC3CCCCC3)c([N+](=O)[O-])c2)cc(C(=O)O)c1	inactive
CCCC(=O)Nc1sc2c(c1C(=O)Nc1ccccn1)CCCC2	inactive
COc1ccccc1-c1cn[nH]c1-c1ccc(O)cc1O	> 39 µM
Cc1scc(C(=O)N2CCN(c3ccc(Cl)cc3)CC2)c1C	inactive
CCCc1cc(=O)oc2c3c(cc(OCC(=O)NCCCn4ccnc4)c12)OC(C)(C)CC3	inactive
CS(=O)(=O)N1CCc2cc(C(=O)Nc3ccc(O)cc3)ccc21	14.8 µM (active)
C=CCn1c(SCC(=O)N2CC(=O)Nc3ccccc32)nc2scc(-c3ccccc3)c2c1=O	inactive
COCCNc1cc(N)c([N+](=O)[O-])cc1[N+](=O)[O-]	inactive
COc1cc(Cn2nnc3ccccc32)ccc1O	15.8 µM (active)
CCNC(=O)[C@H]1[C@H](CO)[C@H]2Cn3c(ccc(-c4ccccc4)c3=O)[C@H]2N1CC	inactive
O=C(NNc1nc2c(F)cccc2s1)C1COc2ccccc2O1 (stereo not given)	0.34 µM (active)
c1ccc(SCc2nc3ccccc3s2)nc1	inactive
COc1ccc(Cl)cc1NC(=O)CSc1nnc(-c2ccco2)o1	> 39 µM
Cc1ccc(NC(=O)C2OCCc3ccccc32)cc1C (stereo not given)	inactive
CCOc1ccc(C(CC(=O)O)NC(=O)C23CC4CC(CC(C4)C2)C3)cc1OC (stereo not given)	inactive
Cc1[nH]c(=O)c(C#N)c2c1CCCC2	inactive
Cc1ccc(C(=O)COC(=O)c2cc(=O)[nH]c3ccccc23)cc1	inactive
CN(C)/C=C(\C#N)C(=O)Nc1ccc(O)cc1F	9.11 µM (active)
Cc1ccccc1C(C(=O)NC1CCCCC1)N(C(=O)c1ccccn1)c1cccnc1 (stereo not given)	inactive
COc1cccc(/C=C/c2onc(C)c2S(=O)(=O)N2CCC(C(=O)NC3CCCCCC3)CC2)c1	inactive
Oc1ccc(Cc2ccccc2Cl)c(O)c1	> 39 µM
Cc1cc(C(=O)CSc2nnnn2-c2ccccc2)c(C)n1-c1ccc2c(c1)OCO2	inactive
